LASV entry inh = Lassa virus entry inhibition. Lassa virus pseudotype entry inhibition, cell reporter. Potency, µM (titrated, usually from 37.9 µM), inactives show at the highest dose activity change, negative = inhibition, hits mostly inhibitors. 300,000 compounds, 1.2% hits; calls by dose curve; tested in HEK293 cells; also: potency is read from the fitted curve at half-maximal effect; % is scaled to controls: 0 for no effect and ±100 for the full control effect; nearly all actives have a fitted effect of over 50% in size
CHX counter = affects cycloheximide protein synthesis inhibition readout, counter-screen | AID 2314 | cell reporter, cycloheximide protein synthesis inhibition counterscreen | 300,000 compounds, 12% hits | max response, %; in the data active = max response mostly above about 13%, no sharp cut-off; inactive = mostly below about 14%; also: read at 38.3 µM for the half of the compounds with a filed dose; 0% is about no effect
Marburg entry inh = Marburg virus entry inhibition; Marburg virus pseudotyped entry inhibition, cell reporter; Potency, µM (series often up to 37.8 µM), inactives show top-dose activity change, negative = inhibition, hits mostly inhibitors; 300,000 compounds, 1.8% hits; calls by dose curve; tested in HEK293 cells; also: potency is read from the fitted curve at half-maximal effect; % is scaled to controls: 0 for no effect and ±100 for the full control effect
AMA1 RON2 block = disrupts binding of P. falciparum AMA1 to RON2 | Potency, µM (titrated, usually from 58.2 µM), inactives show at the top dose activity change, negative = inhibition, actives largely listed as inhibitors | 360,000 compounds, 0.2% hits | AID 720542 | AlphaScreen AMA1-biotinylated RON2 peptide binding; active = well fitted inhibition curve with a large enough effect; inconclusive = small, poorly fitted or top-dose-only effect; inactive = no such curve, though single readings can be large or run the other way;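 also: potency is read from the fitted curve at half-maximal effect; 0% = vehicle wells and -100% = peptide control; nearly all actives have a fitted effect of over 45% in size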
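AMA1 (3D7) with his tag at 25 nM final met compounds first, then biotinylated RON2 peptide at 25 nM; detection used donor plus acceptor beads, 10 µg/mL apiece, read by AlphaScreen after 30 min at room temperature.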
Shiga inhibitor = Shiga toxin inhibition. Vero cells, Shiga toxin protein synthesis inhibition reporter. inhibition, % at 38.7 µM. 290,000 compounds, 9.2% hits. AID 2315; in the data active = inhibition mostly above about 28%, no sharp cut-off; inactive = mostly below about 43%; also: 0% is about no effect
The depositor's hits bear a star; ? = inconclusive; nt = no result given; + = active, no number; [ ] = another dose, or the depositor's remark. Many of the other results were omitted from the sample, so hits are more common in it than they were.

SMILES | LASV entry inh | CHX counter | Marburg entry inh | AMA1 RON2 block | Shiga inhibitor
COc1ccc(NC(=O)c2cc(C(C)C)on2)cc1OC | -7% | 44* | ? | 4% | 45*
NC(=O)C1CCN(c2ncnc3c(-c4ccccc4)nsc23)CC1 | -2% | 50* | -3% | 2% | 51*
CN(C)Cc1c(O)ccc2occ(C(=O)c3ccc(F)cc3)c12 | -19%[46.1 µM] | 3 | ? | 2% | 6
Cc1cccc2nc(-c3ccco3)c(Nc3ccc4c(c3)OCO4)n12 | ? | 31* | ? | ? | 24
Cc1csc(NC(=O)CSc2nnc(C)c(=O)n2N)n1 | -1%[46.1 µM] | 9 | 18%[46.1 µM] | 4% | -4
Cn1c(-c2ccc(C=O)s2)nc2ccccc21 | ? | 23* | 10% | -6% | 71
Cc1c(C(=O)Nc2ccccn2)oc2c(Cl)cccc12 | 7%[46.1 µM] | nt | ? | -4% | nt
Cc1ccc(OCc2cc(C(=O)N3CCCC3)no2)cn1 | ? | 44* | ? | 0% | 74*
Cc1ccc(S(=O)(=O)/N=C(/NC(=S)Nc2ccccc2)c2ccccc2)cc1 | ? | 30* | 0%[46.1 µM] | 16% | 73*
CCOC(=O)c1ccc(NC[C@@H](O)COc2ccccc2)cc1 | nt | nt | -2%[46.1 µM] | nt | nt
O=C(O)c1cccc(N2C(=O)/C(=C/c3ccc([N+](=O)[O-])cc3)C=C2c2ccccc2)c1 | nt | 23* | nt | ? | 38*
CC(C)(C)n1cnc2cc(NS(=O)(=O)c3ccccc3)ccc21 | -13% | 18* | -9% | -2% | 24
Fc1cccc(Nc2c3c(nc4ccccc24)CCC3)c1 | ? | -3 | -2%[46.1 µM] | 5% | -10
CCc1ccccc1Nc1nc(-c2cccnc2)cs1 | nt | 19* | nt | -4% | 23
CC(C)[C@@H](OCc1ccccc1)[C@H](C)C=NO[C@H](C)c1cn([C@@H]2COC[C@@H]2O)nn1 | nt | nt | -6%[14.2 µM] | nt | nt
CC1CCCCC1NCc1cccc([N+](=O)[O-])c1 (stereo not drawn) | 9% | 12 | -17% | -13% | 42*
CC(C)c1ccc(NC(=O)c2cnc3sc(N4CCCC4)nn3c2=O)cc1 | -24%[46.1 µM] | nt | nt | nt | nt
COC(=O)c1ccc(NC(=O)N2CCCC(C(=O)c3ccccc3OC)C2)cc1 (stereo not drawn) | nt | -2 | nt | 3% | 27
CCc1ccc(Nc2nnc(SCC(=O)N(C)CC(=O)Nc3ccccc3CC)s2)cc1 | ? | 28* | ? | 7% | 26
C=CCNc1nc(Cl)nc(Nc2ccc([N+](=O)[O-])cc2)n1 | -10% | -1 | ? | -1% | -7
Cc1ccc(CNc2nc3ccccc3n2C)o1 | -3% | 54* | -9% | -10% | 51*
O=C(O)/C=C\C(=O)Nc1cccc(NC(=O)c2ccccc2)c1 | 7%[46.1 µM] | 22* | 1%[46.1 µM] | -10% | 52
Cc1cc(C)cc(NC(=O)CSCc2cc(=O)c3cc(Cl)ccc3[nH]2)c1 | -28%[46.1 µM] | nt | nt | nt | nt
CCc1ccc2oc(C(=O)N(Cc3cccc(Cl)c3)Cc3ccco3)c(C)c2c1 | -18%[46.1 µM] | nt | 4%[46.1 µM] | nt | nt
CCCCOC(=O)c1ccc(NC(=O)/C(C#N)=C/c2ccc(C)o2)cc1 | -7%[46.1 µM] | nt | nt | nt | nt
SMILES | LASV entry inh | CHX counter | Marburg entry inh | AMA1 RON2 block | Shiga inhibitor
CCn1c2ccccc2c2cc(/C=N/n3cnnc3)ccc21 | -15% | -2 | ? | -7% | -17
Fc1ccc(/C=N/N2CCOCC2)c(F)c1 | nt | 21* | nt | 7% | 38
CCCCNC(=O)C(NC(=O)c1ccc2ccccc2c1)C(=O)c1ccccc1 (stereo not drawn) | nt | nt | nt | -1% | nt
COc1ccccc1Nc1ncnc2c1cnn2-c1cccc(C)c1 | -2% | 51* | 20% | 32% | 83*
COc1ccc(-c2csc(NC(=O)c3ccco3)n2)cc1 | ? | 55* | 5% | 0% | 50*
CC(=O)Nc1cccc(C(=O)NCc2ccc3c(c2)CCN3C(=O)c2ccc(F)cc2)c1 | 7%[46.1 µM] | nt | nt | nt | nt
Cc1nc2ccc(NC(=O)Cc3ccsc3)cc2s1 | 3% | 28* | -1% | 4% | 25
O=C(NN=C1CCCCCC1)c1ccc2c(c1)OCO2 | ? | 38* | ? | 39% | 38
COc1ccc(-c2cc(CC3(C(=O)O)CCN(C(=O)OC(C)(C)C)CC3)on2)c(OC)c1 | nt | 2 | nt | 16% | -11
COc1ccc(Oc2nc3c(C)cccn3c(=O)c2/C=C(\C#N)c2nc3ccccc3[nH]2)cc1 | 3%[46.1 µM] | nt | -1%[46.1 µM] | nt | nt
COc1ccc(OC)c([C@H]2/C(=C(\O)c3ccc(C)cc3)C(=O)C(=O)N2Cc2ccco2)c1 | nt | nt | -24%[46.1 µM] | nt | nt
CCC(C)Nc1nc(-c2ccc3c(c2)NC(=O)CO3)cs1 (stereo not drawn) | -27% | 28 | 0% | -1% | 50*
CCN(CC)CCn1c2c(c(SCC(=O)Nc3ccccc3Cl)nc1=O)CCC2 | 4%[46.1 µM] | nt | -8% | 5% | nt
O=C(c1ccc2n[nH]nc2c1)N1CCN(c2ccc(C(F)(F)F)cn2)CC1 | nt | nt | nt | 76% | nt
Cc1ccc(-c2csc(CC(N)=O)n2)cc1 | 23%[46.1 µM] | 31* | ? | -8% | 66*
O=C(O)[C@@H](O)c1ccco1 | nt | nt | -11% | nt | nt
CCOc1ccc(S(=O)(=O)Nc2cc(S(=O)(=O)N3CCOCC3)ccc2OC)cc1 | nt | nt | nt | -3% | nt
CS(=O)(=O)CCNCc1nc(-c2ccc3ncnc(Nc4ccc(OCc5cccc(F)c5)c(Cl)c4)c3c2)cs1 | nt | -5 | nt | nt | 26
COC(=O)c1cc(-c2ccccc2)n[nH]1 | 10% | 10 | 4% | 4% | 22
Fc1ccc(-c2ncc3ccccn23)cc1 | 21% | 33* | 12% | 0% | 33
C=CCSc1nsc(NC(=O)Nc2ccc(F)cc2)n1 | ? | 43* | ? | 8% | 101*
COc1ccc2nc(NC(=O)c3ccc4ncsc4c3)sc2c1 | nt | 56* | nt | 21% | 70*
O=C(Nc1cccs1)Nc1ccc(Br)cc1F | ? | 67* | ? | -11% | 194*
Cc1nc(Cl)sc1C(=O)Nc1ccccc1 | ? | 11* | 17% | -4% | 21
O=C(Nc1ccccc1)Oc1ccccc1 | ? | 7 | 7% | 39% | -2
COc1cc(/C=C2\SC(=Nc3ccc(O)cc3)NC2=O)cc(OC)c1O | ? | -1 | -3%[46.1 µM] | -6% | -11

High-throughput results as filed in PubChem.
